What all share (test): NCI-60 one-dose screen, 48 h (100 = growth as untreated, 0 = no growth, -100 = all killed)
Settings in all cases: 10 µM unless noted

In experiment [1] the test system is BT-549 breast.
Experiment [2] has as its system MDA-MB-435 melanoma.
For experiment [3], the system named is SW-620 colon.
The subject of experiment [4] is MCF7 breast.
The subject of experiment [5] is HCT-116 colon.
The test system of experiment [6] is KM12 colon.
Experiment [7] deals with HCC-2998 colon.

About 83,000 compounds went through this panel and 20% of them were active in at least one assay; those are over-represented in the sample as a whole.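 Growth was measured after 48 h exposure to one concentration of compound in 96-well plates. Values under 10 count as active.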 Unmarked numbers belong to inactive results. Active and inactive are the calls of the source.

Turning to `CN(C)S(=O)(=O)c1oc(-c2ccccc2)nc1C#N`, the growth in experiment [1] was 64.4%; in experiment [2], 78.9%; in experiment [3] it was 0.559% (active); in experiment [4], 39.4%; in experiment [5] it was 61.3%; in experiment [6], 92.9%.
Turning to `COc1ccc(-c2nc3ccc(-c4nnc(SCC(=O)Nc5ccc(C(C)=O)cc5)o4)cc3[nH]2)cc1`, the growth in experiment [1] is 112%; in experiment [2], 102%; in experiment [3] it was 103%; in experiment [4] it was 77.1%; in experiment [5], 109%; in experiment [6], 105%.
On to `COC(=O)C(Cc1ccccc1)NS(=O)(=O)/N=C1\NC(=O)NC1=C(Cl)Cl` (stereo unspecified), for which the growth in experiment [1] was 95.6%; in experiment [2], 105%; in experiment [3], 98.9%; in experiment [4] it was 29.1%; in experiment [5], 77.3%; in experiment [6], 9.49% (active).
Consider `[Cl][Ru].c1ccc(-c2cc(-c3ccccn3)nc(-c3ccccn3)c2)cc1.c1ccc(-c2ccnc3c2ccc2c(-c4ccccc4)ccnc23)cc1`, for which the growth in experiment [1] was -94.6% (active); in experiment [2], -62.2% (active); in experiment [3], -56.7% (active); in experiment [4], -28.2% (active); in experiment [5], -79% (active); in experiment [6], -70.8% (active).
With `CO/N=C1\CCc2c(sc(NC(=O)c3cccc(C(F)(F)F)c3)c2C(N)=O)C1`, the growth was 49.4% in experiment [1]; 49.1% in experiment [2]; 43.4% in experiment [3]; 45.9% in experiment [4]; 5% (active) in experiment [5]; 56% in experiment [6].
As for `CCOC(=O)c1csc(NC(=O)CSc2nc3sc4c(c3c(=O)n2-c2ccc(Cl)cc2)CCCC4)n1`, the growth in experiment [1] is 99%; in experiment [2], 93.6%; in experiment [3] it was 103%; in experiment [4] it was 84.3%; in experiment [5] it was 105%; in experiment [6], 109%.
On to `NS(=O)(=O)c1cccc(Nc2nc(SCC(=O)c3ccc(Cl)cc3)nc3ccccc23)c1`, for which the growth in experiment [1] is 26.1%; in experiment [2], 77.6%; in experiment [3], 79.3%; in experiment [4] it was 65.6%; in experiment [5] it was 76.4%; in experiment [6], 71.7%.
Regarding `Cc1ccc2c(n1)C(=O)C(Cl)=C(Nc1cccc(C(C)C)c1)C2=O`, the growth in experiment [1] was 58.7%; in experiment [2] it was -70.6% (active); in experiment [3], 28.3%; in experiment [4], -56.7% (active); in experiment [5], 13.1%; in experiment [6] it was 80%.
Turning to `O=C(O)CCCCCN1C(=O)/C(=C/c2ccc(O)c(O)c2)SC1=S`, the growth in experiment [1] was 101%; in experiment [2], 103%; in experiment [3], 111%; in experiment [4], 90.5%; in experiment [5] it was 105%; in experiment [6], 105%.
For the compound `Nc1c(C(=O)Nc2ccc(Cl)cc2)sc2nc(-c3cnccn3)cc(-c3cccs3)c12`, the growth in experiment [1] was 65.3%; in experiment [2], 77.5%; in experiment [3], 66.3%; in experiment [4], 55.3%; in experiment [7], 104%; in experiment [6] it was 80.2%.
As to `O=C(N/N=C/c1ccc([N+](=O)[O-])o1)c1[nH]c2ccc(Br)cc2c1-c1ccccc1`, the growth is -32.1% (active) in experiment [1]; -40.8% (active) in experiment [2]; 10.5% in experiment [3]; 7.95% (active) in experiment [4]; -8.73% (active) in experiment [5]; 15.3% in experiment [6].
Regarding `CCN1C(=S)N(CC)C2C1N=C(SC)N2/N=C/C=C/c1ccccc1[N+](=O)[O-]` (stereo unspecified), the growth is 107% in experiment [1]; 94.4% in experiment [2]; 99.4% in experiment [3]; 76.9% in experiment [4]; 82.2% in experiment [5]; 97.6% in experiment [6].
In the case of `COc1ccc(/C=N/Nc2ccnc3cc(Cl)ccc23)cc1Cl`, the growth is -79.8% (active) in experiment [1]; -84.1% (active) in experiment [2]; -89% (active) in experiment [3]; -12.2% (active) in experiment [4]; -39.9% (active) in experiment [7]; -88.6% (active) in experiment [6].
Turning to `NC(=O)c1c(NC(=O)c2ccc(C3CCCCC3)cc2)sc2c1CCC(=O)C2`, the growth in experiment [1] was -2.9% (active); in experiment [2], 11.9%; in experiment [3], 10.4%; in experiment [4] it was 10.9%; in experiment [5] it was 7.94% (active); in experiment [6], 15.8%.
Turning to `O=c1[nH]c2ccc(Cl)cc2cc1CSc1ccccc1Nc1nccc(-c2ccc(Cl)cc2)n1`, the growth in experiment [1] is 113%; in experiment [2], 96.8%; in experiment [3], 91.9%; in experiment [4] it was 70.3%; in experiment [5], 90.4%; in experiment [6], 92%.
With `Cn1c(SCC(=O)c2cccs2)nc2ccccc2c1=O`, the growth in experiment [1] was 108%; in experiment [2] it was 103%; in experiment [3], 99.7%; in experiment [4] it was 62.4%; in experiment [5], 93.9%; in experiment [6] it was 99.1%.
In the case of `O=C1c2c(c3c4cccnc4[nH]c3c3ccc4ccccc4c23)C(=O)N1CCO`, the growth in experiment [1] is 86.8%; in experiment [2], 85.1%; in experiment [3], 57.6%; in experiment [4], 30.2%; in experiment [7], 101%.
For `O=C1Nc2ccccc2Oc2ccc(S(=O)(=O)CC3CO3)cc21` (stereo unspecified), the growth in experiment [1] was 25%; in experiment [2], 46.3%; in experiment [3] it was 17.9%; in experiment [4] it was 18.1%; in experiment [7], 71.9%.
As for `COc1ccc(Cc2nn(CC(=O)N/N=C/c3ccc(Cl)cc3)c(=O)c3c(C)noc23)cc1`, the growth in experiment [1] was 93.9%; in experiment [2], 94.5%; in experiment [3] it was 69%; in experiment [4], 83.5%; in experiment [5], 36.4%; in experiment [6], 85.9%.
For `CC(=O)c1ccc(Nc2nc(SC(C)C)nc(-c3ccccc3)c2C#N)cc1`, the growth in experiment [1] is 118%; in experiment [2], 102%; in experiment [3], 98.6%; in experiment [4], 90.6%; in experiment [7], 123%.
As to `COc1cc(/C=C/C(=O)c2cc(OC)c(OC)c(OC)c2)ccc1Oc1nc(NCCO)nc(N2CCOCC2)n1`, the growth in experiment [1] is -25.1% (active); in experiment [2] it was 4.93% (active); in experiment [3] it was -33.6% (active); in experiment [4] it was 8.4% (active); in experiment [5] it was -79.3% (active); in experiment [6] it was -44.6% (active).
In the case of `CS(=O)(=O)c1ccc(-c2nc3ccccn3c2/C=N/Nc2nc(-c3ccc(Cl)cc3)cs2)cc1`, the growth in experiment [1] is 103%; in experiment [2], 96.8%; in experiment [3] it was 113%; in experiment [4] it was 91.6%; in experiment [7], 125%; in experiment [6] it was 112%.
Turning to `CCCC(=O)NC(c1cccnc1)c1cc(C)c2cccnc2c1O` (stereo unspecified), the growth is 69.5% in experiment [1]; 59.7% in experiment [2]; 33.4% in experiment [3]; 10.6% in experiment [4]; 64.1% in experiment [7]; 38.4% in experiment [6].
Consider `CCOC(=O)c1sc(NCC(=O)Nc2cccc([N+](=O)[O-])c2)c(C(=O)OCC)c1C`, for which the growth in experiment [1] is -19.3% (active); in experiment [2], -82% (active); in experiment [3], 2.53% (active); in experiment [4], -4.78% (active); in experiment [5], 0.39% (active); in experiment [6], -9.01% (active).
As to `CCC/C=C/C=C/C(=O)N[C@@H](Cc1cc(F)cc(F)c1)C(=O)N[C@@H]1C(=O)N2CCC[C@H]2C(=O)N2CCCC[C@H]2C(=O)N[C@@H](C)C(=O)N2C[C@H](C)C[C@H]2C(=O)O[C@H]1C`, the growth in experiment [1] was 11.5%; in experiment [2], 17%; in experiment [3], 32.5%; in experiment [4], 15%; in experiment [7], 24.1%.
For `O=C(Nc1nc2ccc(O)cc2s1)c1cccc(C(F)(F)F)c1`, the growth in experiment [1] is 84.4%; in experiment [2], 44.7%; in experiment [3], 52.1%; in experiment [4], 73.7%; in experiment [5] it was 57.6%; in experiment [6], 42.7%.
As to `CNC(=O)c1cc(-c2ccc(NC(=O)Nc3ccc(N4CCN(C)CC4)c(C(F)(F)F)c3)cc2)nc2cccnc12`, the growth is -81.4% (active) in experiment [1]; -93% (active) in experiment [2]; -81.2% (active) in experiment [3]; -100% (active) in experiment [4]; -94.9% (active) in experiment [7].
With `COc1ccc([C@@H]2c3[nH]c4ccccc4c3CC3C(=O)N(C4CCN(Cc5c(F)cccc5F)CC4)CC(=O)N32)c(OC)c1` (stereo partly specified), the growth in experiment [1] was 30.4% [5.26 µM]; in experiment [2] it was 60% [5.26 µM]; in experiment [3], 64.6% [5.26 µM]; in experiment [4], 42.4% [5.26 µM]; in experiment [5], -15.2% [5.26 µM] (active); in experiment [6], 58.1% [5.26 µM].
Regarding `Cc1cc(C(NC(=O)CCCCCNc2cccc3c2C(=O)N(C2CCC(=O)NC2=O)C3=O)c2cccnc2)c(O)c2ncccc12` (stereo unspecified), the growth in experiment [1] is -30.8% (active); in experiment [2], 30.7%; in experiment [3], 13.3%; in experiment [4], 12.2%; in experiment [5], 24.8%; in experiment [6], 17.6%.
For `COc1cccc(COc2ccc(/C=C3/C(=O)Nc4cc(Cl)ccc43)cc2)c1`, the growth was 106% in experiment [1]; 99.9% in experiment [2]; 97.5% in experiment [3]; 70.7% in experiment [4]; 102% in experiment [7]; 97.1% in experiment [6].
`C/C(=C(/c1ccc(Cl)cc1)c1ccc(OCCN)cc1)c1ccc(C)cc1`: the growth in experiment [1] is 117%; in experiment [2], 97.3%; in experiment [3], 93.5%; in experiment [4], 102%; in experiment [7] it was 111%.
In the case of `COc1cccc(NC2=CC(=O)C(C)=C(C)C2=O)c1`, the growth in experiment [1] was 127%; in experiment [2], 7.25% (active); in experiment [3] it was 102%; in experiment [4], 64.1%; in experiment [5], 10.5%; in experiment [6] it was 98.4%.
For the compound `N#Cc1c(-c2ccc(F)cc2)nc2c(C#N)c(Nc3ccccc3)nn2c1N`, the growth in experiment [1] is 109%; in experiment [2], 95.5%; in experiment [3], 106%; in experiment [4], 91.7%; in experiment [5] it was 105%; in experiment [6], 97.9%.
Take `COc1cc(/C=C/C(=O)c2cc(OC)c(OC)c(OC)c2)ccc1OCc1ccccc1`: the growth in experiment [1] was 32%; in experiment [2] it was 45.9%; in experiment [3], 13.2%; in experiment [4], 8.1% (active); in experiment [5] it was 6.71% (active); in experiment [6], 11.3%.
As for `O=C(N/N=C/c1ccco1)c1[nH]c2ccc(Br)cc2c1-c1ccccc1`, the growth was -17.1% (active) in experiment [1]; 0.898% (active) in experiment [2]; 24.8% in experiment [3]; 10.7% in experiment [4]; 23% in experiment [7]; 12.8% in experiment [6].
For `COc1cccc(OC)c1-c1nnn(C)c1C(=S)N1CCN(c2ccc([N+](=O)[O-])cc2Cl)CC1`, the growth was 91.7% in experiment [1]; 102% in experiment [2]; 101% in experiment [3]; 85.7% in experiment [4]; 96.7% in experiment [7]; 108% in experiment [6].
Consider `Nc1ncc(-c2ccc3ncnc(N4CCc5cc(F)c(Cl)cc54)c3c2)cc1CO`, for which the growth in experiment [1] was -31.1% (active); in experiment [2] it was -34.4% (active); in experiment [3] it was 11.1%; in experiment [5], 6.3% (active); in experiment [7], 8.47% (active); in experiment [6] it was 0.831% (active).
On to `CC(O)C(NC(=O)C1CCCN1C(=O)CNC(=O)C1CC(=O)NCC(=O)NC(Cc2c[nH]c3ccccc23)C(=O)NC(Cc2ccc(O)cc2)C(=O)NCC(=O)NC(CO)C(=O)NC(CCC(N)=O)C(=O)NC(Cc2c[nH]c3ccccc23)C(=O)N1)C(=O)NCC(=O)NC(CCC(N)=O)C(=O)NC(CCCNC(=N)N)C(=O)NC(CC(=O)O)C(=O)O` (stereo unspecified), for which the growth is 115% in experiment [1]; 100% in experiment [2]; 102% in experiment [3]; 96.4% in experiment [4]; 105% in experiment [6].
